Screening results deposited in PubChem by The Scripps Research Institute Molecular Screening Center.
ssDAF-12 act: activators of S. stercoralis DAF-12 nuclear receptor; HEK293 ssDAF-12/GRIP1 lit1-tk-luc reporter, luminescence; % of 3 µM dafachronic acid response; activation, % at 6.8 µM; 1% of 370,000 active; AID 652126;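 active = activation above the mean over all tested compounds plus 3 SD, cut at about 0.9% in these data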;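 note: 0% = DMSO-only wells and 100% = 3 µM delta7-dafachronic acid wells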
AHR activator: activates the human aryl hydrocarbon receptor. P35869. activation, % at 5 µM. AID 2796. 2.5% of 320,000 active. AHR-responsive luciferase reporter cells, luminescence; in the data active = activation above about 47%;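 note: 0% = vehicle wells and 100% = reference agonist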
Target sequence (P35869 whole entry, looked up): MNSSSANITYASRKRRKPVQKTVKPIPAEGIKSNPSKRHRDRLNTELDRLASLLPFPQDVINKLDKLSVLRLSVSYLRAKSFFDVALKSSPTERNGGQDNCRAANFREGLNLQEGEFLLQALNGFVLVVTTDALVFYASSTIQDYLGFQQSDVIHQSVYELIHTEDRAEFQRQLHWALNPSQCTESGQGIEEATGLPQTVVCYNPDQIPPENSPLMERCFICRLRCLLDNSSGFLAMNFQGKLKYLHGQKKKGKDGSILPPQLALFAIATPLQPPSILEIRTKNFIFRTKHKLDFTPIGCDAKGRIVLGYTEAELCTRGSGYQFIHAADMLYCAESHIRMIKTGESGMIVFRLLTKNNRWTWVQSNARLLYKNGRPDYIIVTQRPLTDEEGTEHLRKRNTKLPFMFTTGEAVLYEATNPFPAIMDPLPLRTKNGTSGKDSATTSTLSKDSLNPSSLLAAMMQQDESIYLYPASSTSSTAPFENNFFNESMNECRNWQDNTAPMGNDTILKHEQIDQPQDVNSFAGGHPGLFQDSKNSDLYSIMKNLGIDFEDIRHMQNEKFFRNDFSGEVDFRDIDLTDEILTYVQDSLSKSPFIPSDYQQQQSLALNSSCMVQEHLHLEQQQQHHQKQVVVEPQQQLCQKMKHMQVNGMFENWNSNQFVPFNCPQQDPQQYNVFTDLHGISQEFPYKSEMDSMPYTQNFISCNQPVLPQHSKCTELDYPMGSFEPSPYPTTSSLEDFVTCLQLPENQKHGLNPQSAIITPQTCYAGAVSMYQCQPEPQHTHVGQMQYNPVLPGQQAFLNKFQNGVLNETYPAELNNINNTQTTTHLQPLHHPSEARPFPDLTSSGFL
DAX1 inh-1: inhibitors of DAX1 repression of SF-1 activated StAR promoter; HEK293T StAR-luciferase reporter, SF-1/DAX-1 repression relief; inhibition, % at 6.8 µM; 1.1% of 370,000 active;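 active = inhibition above the mean over all tested compounds plus 3 SD, cut at about 3.6% in these data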;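 note: 0% = DAX-1 cells with DMSO and 100% = cells lacking DAX-1 with DMSO; higher inhibition means more luminescence from relief of DAX-1 repression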
DAX1 inh-2: inhibitors of human orphan nuclear receptor DAX1 (NR0B1); 0.99% of 340,000 active; inhibition, % at 6.75 µM; HEK293 Gal4-DAX1 luciferase reporter, luminescence; AID 504766;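 active = inhibition above the mean over all tested compounds plus 3 SD, cut at about 4.2% in these data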;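 note: 0% = DAX1-transfected cells with DMSO and 100% = empty-vector control cells with DMSO; inhibition shows as a rise in luminescence from relieved DAX1 repression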
hgDAF-12 ag: activates the H. glycines DAF-12 receptor ligand-binding domain; 1.8% of 370,000 active; AID 687014; activation, % at 6.8 µM; HEK293 GAL4-hgDAF12 UAS-luciferase reporter, agonist luminescence; normalized to butyrate control;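 active = activation above a cutoff set at the mean of all screened compounds plus 3 SD, cut at about 10% in these data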;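 note: 0% = DMSO wells and 100% = sodium butyrate wells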
hcDAF-12 act: H. contortus DAF-12 activation, primary screen. HEK293 hcDAF-12 lit1-tk-luc reporter, luminescence; 0% DMSO, 100% Δ7-dafachronic acid. activation, % at 6.8 µM. 1.4% of 370,000 active. AID 652067;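 active = activation above the mean of all tested compounds plus 3 SD, cut at about 5.5% in these data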;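 note: 100% = response to 3 µM Δ7-dafachronic acid high control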
AHR act confirm: human AHR activation, confirmation; shares compounds with AHR activator; human cells, AHR-responsive luciferase reporter, luminescence; activation, % at 9 µM; 87% of 2,300 active; AID 2845; in the data active = activation above about 49%;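 note: HepG2 hepatoma cells carrying a DRE-driven firefly luciferase reporter; 0% = vehicle wells and 100% = reference agonist wells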
PXR counter: activates human PXR in AHR activator counter-screen. cell-based PXR reporter, luciferase luminescence. activation, % at 11.6 µM. shares compounds with AHR activator. AID 434939. 88% of 2,300 active; in the data active = activation above about 11%;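 note: human hepatoma DPX-2 cells expressing full-length human PXR; 0% = DMSO and 100% = reference agonist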
An asterisk follows results filed as active. In the library only some 5.7% were active in any assay of this set; here they are far more common.

How did Cc1cc(/C=C2/NC(=O)N(c3ccccc3)C2=O)c(C)n1C(C)C do in these assays?
ssDAF-12 act: -2.1; AHR activator: 8.0; DAX1 inh-1: -0.4; DAX1 inh-2: -0.5; hgDAF-12 ag: -8.4; hcDAF-12 act: -2.3

How did CN(C)c1ccc(C(C#N)c2ccc(Cl)cc2)nn1 (stereo unspecified) do in these assays?
ssDAF-12 act: -0.9; AHR activator: 6.5; DAX1 inh-1: -0.5; DAX1 inh-2: 0.3; hgDAF-12 ag: 3.3; hcDAF-12 act: -0.4

What do the screens show for `COc1ccc(NC(=O)N(C)C[C@H]2OCCCC[C@H](C)Oc3ccc(NC(=O)Nc4cccc5ccccc45)cc3C(=O)N([C@@H](C)CO)C[C@H]2C)cc1`?
ssDAF-12 act: -0.9; DAX1 inh-1: -0.1; hgDAF-12 ag: 0.9; hcDAF-12 act: -0.1

How did CN(C)c1ncnc2c1ncn2C1OC(CO)C(O)C1O (stereo unspecified) do in these assays?
ssDAF-12 act: -2.1; AHR activator: 41.8; DAX1 inh-1: -1.9; DAX1 inh-2: -2.6; hgDAF-12 ag: -5.8; hcDAF-12 act: -1.3

Results for O=Cc1c[nH]c2ccc(C(=O)c3ccccc3)cc12 ?
ssDAF-12 act: -0.5; AHR activator: 10.8; DAX1 inh-1: -0.2; DAX1 inh-2: -0.6; hgDAF-12 ag: 4.8; hcDAF-12 act: -1.3

Results for Cc1nn(-c2ccccc2)c2sc(C(=O)NC3CC3)cc12 ?
ssDAF-12 act: -1.0; AHR activator: 84.4*; DAX1 inh-1: 0.5; DAX1 inh-2: 3.2; hgDAF-12 ag: 1.3; hcDAF-12 act: -0.1; AHR act confirm: 79.6*; PXR counter: 38.7*

What do the screens show for `CCOCC(=O)Nc1cc(C(=O)Nc2cccc(C)c2C)ccc1Cl`?
ssDAF-12 act: -1.8; AHR activator: 0.0; DAX1 inh-1: 0.7; DAX1 inh-2: -1.1; hgDAF-12 ag: -0.6; hcDAF-12 act: -2.6

How did FC(F)(F)c1nnc(-c2ccccc2)nc1N1CCCC1 do in these assays?
ssDAF-12 act: -1.6; AHR activator: 85.2*; DAX1 inh-1: -0.4; DAX1 inh-2: 2.1; hgDAF-12 ag: -0.2; hcDAF-12 act: 0.0; AHR act confirm: 130.7*; PXR counter: 51.7*

How did C/C(=N\NC(=S)NC(C)C)c1ccc(-n2ccnc2)cc1 do in these assays?
ssDAF-12 act: -1.3; AHR activator: 122.0*; DAX1 inh-1: -1.2; DAX1 inh-2: -0.5; hgDAF-12 ag: 0.1; hcDAF-12 act: -1.1; AHR act confirm: 76.8*; PXR counter: 13.9*

Results for O=C(Nc1ccccc1)c1ccccc1NC(=O)c1ccccc1C(=O)O ?
ssDAF-12 act: -1.5; AHR activator: -0.5; DAX1 inh-1: 0.8; hgDAF-12 ag: 3.4; hcDAF-12 act: 0.7

Results for CCN(/N=C/C=C/c1ccccc1)c1cc(=O)n(C)c(=O)[nH]1 ?
ssDAF-12 act: -1.6; AHR activator: 132.1*; DAX1 inh-1: -0.2; DAX1 inh-2: 0.0; hgDAF-12 ag: -0.9; hcDAF-12 act: -0.3; AHR act confirm: 33.3; PXR counter: 8.2

Results for Cc1ccc(N(C(=O)c2csnn2)C(C(=O)NC2CCCCC2)c2ccncc2)cc1 (stereo unspecified) ?
ssDAF-12 act: -1.1; AHR activator: 0.3; DAX1 inh-1: 0.0; DAX1 inh-2: 0.8; hgDAF-12 ag: 0.2; hcDAF-12 act: -1.2

Results for N=C(N)N=Nc1c(O)[nH]c2ccc(Br)cc12 ?
ssDAF-12 act: -1.1; AHR activator: 93.2*; DAX1 inh-1: -0.2; DAX1 inh-2: 0.3; hgDAF-12 ag: -2.8; hcDAF-12 act: 0.1; AHR act confirm: 87.9*; PXR counter: 28.3*

What do the screens show for `COc1ccccc1NC(=O)c1cnc(SC)nc1`?
ssDAF-12 act: -0.1; AHR activator: 14.9; DAX1 inh-1: 0.0; DAX1 inh-2: 1.0; hgDAF-12 ag: 4.2; hcDAF-12 act: -0.8

Results for N#Cc1c(-c2cccs2)cc(-c2ccccn2)nc1N ?
ssDAF-12 act: -1.0; AHR activator: 79.9*; DAX1 inh-1: -1.8; DAX1 inh-2: -1.1; hgDAF-12 ag: -0.7; hcDAF-12 act: 0.9; AHR act confirm: 98.4*; PXR counter: 23.1*
